High-throughput results: PubChem, National Center for Advancing Translational Sciences (NCATS)
Most compounds without a hit are left out; they make up all but 11% or so of the library.
Luciferase inh: blocks purified firefly luciferase enzyme activity; P08659; purified P. pyralis luciferase, luminescence, biochemical; Potency, µM (series often up to 115 µM), actives largely listed as inhibitors; actives 2.5% (n = 76,000); AID 1347043; also: nearly all actives have a fitted effect of over 65% in size
Target sequence (P08659 whole entry, looked up): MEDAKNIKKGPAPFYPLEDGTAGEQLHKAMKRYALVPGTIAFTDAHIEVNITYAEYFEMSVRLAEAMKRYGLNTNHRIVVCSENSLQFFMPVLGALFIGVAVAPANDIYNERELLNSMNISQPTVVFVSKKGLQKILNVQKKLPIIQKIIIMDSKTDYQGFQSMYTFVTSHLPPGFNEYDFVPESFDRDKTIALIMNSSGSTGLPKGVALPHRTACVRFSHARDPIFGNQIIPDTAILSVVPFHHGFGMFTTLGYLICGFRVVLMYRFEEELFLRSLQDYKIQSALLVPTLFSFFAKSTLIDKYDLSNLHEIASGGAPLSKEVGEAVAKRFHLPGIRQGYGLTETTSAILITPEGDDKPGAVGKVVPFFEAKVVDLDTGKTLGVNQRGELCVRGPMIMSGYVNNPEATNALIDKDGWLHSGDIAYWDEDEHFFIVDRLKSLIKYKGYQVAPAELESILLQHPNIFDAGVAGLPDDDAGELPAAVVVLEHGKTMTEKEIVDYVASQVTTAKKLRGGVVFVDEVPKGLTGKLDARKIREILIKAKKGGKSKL
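Luminescence read by CCD imager after adding enzyme (10nM final) to wells holding compound, titrated in qHTS. Substrates 10uM each D-luciferin and ATP; buffer 50mM Tris acetate pH 7.5, 10mM Mg acetate, Tween-20, BSA.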
NIH3T3 tox: kills NIH 3T3 cells; Potency, µM (highest dose often 96.7 µM), without a hit: at the top dose activity change, negative = cytotoxicity, actives largely listed as inhibitors; NIH 3T3 viability, CellTiter-Glo ATP luminescence, 48-72 h; actives 4.3% (n = 94,000); AID 1345082; also: nearly all actives have a fitted effect of over 55% in size
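Luminescent ATP readout (CellTiter-Glo, 10 min RT) after 48 or 72 hr compound exposure of NIH 3T3 cells seeded at 400 cells/well in 1536-well format; quantitative HTS.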
NPR1 antag: antagonists of human natriuretic peptide receptor Npr1 | Potency, µM (titrated, usually from 46.3 µM), without a hit: at the highest dose activity change, negative = inhibition, hits mostly inhibitors | actives 1.6% (n = 76,000) | HEK293 hNpr1 GloSensor cGMP, ANP-stimulated luminescence | AID 1347048; calls by dose curve; also: nearly all actives have a fitted effect of over 60% in size
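Compound pre-incubated 30 min at room temperature on GloSensor-loaded HEK293 cells stably carrying hNpr1 and the pGS-40F cGMP biosensor. Stimulation uses hNppA at 0.1 nM final; luminescence is taken at baseline and 20 min post-agonist.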
HEK293 tox: HEK 293 cell cytotoxicity; HEK 293 viability, ATP luminescence (CellTiter-Glo), 48-72 h; Potency, µM (series often up to 115 µM), for inactives: at the top dose activity change, negative = cytotoxicity, most hits filed as inhibitors; actives 6.6% (n = 94,000); also: nearly all actives have a fitted effect of over 60% in size
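250 HEK 293 cells/well; compound by pintool; incubated 48 or 72 hr at 37 degree Celsius; CellTiter-Glo added, 10 min RT, luminescence imaged.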
* hit, by the source's call; i = inactive; ? = inconclusive; nt = no result given; [ ] = another dose, or the depositor's remark. Unless noted, calls follow the shape of the dose curve; as a rule, active = well fitted curve in the direction sought with a large enough effect; inconclusive = small, poorly fitted or top-dose-only effect, or another doubt; inactive = no such curve, though single readings can be large; an effect the other way counts as inactive or inconclusive. % is scaled to controls: 0 for no effect and ±100 for the full control effect; potency is read from the fitted curve at half-maximal effect.

SMILES	Luciferase inh	NIH3T3 tox	NPR1 antag	HEK293 tox
COc1ccc(C(=O)N2CCC3(CC2)OC(=O)N(Cc2ccccc2F)C3(C)c2ccccc2)cn1 (centres undefined)	i	?	-4%	?
Cn1ccc(NC(=O)C2(C)CCc3cnc(NCc4ccccc4)nc32)n1 (centres undefined)	i	20µM*	-5%[70.6 µM]	?
COc1ccc(-c2noc(CC3CCN(C(=O)Cc4ccsc4)CC3)n2)cc1	i	?	?	45µM*
COc1cccc(NC(=O)Cn2c(N3CCC(C)CC3)nc(C)cc2=O)c1	i	-27%	?	?
Cc1ccc(CN2CC(Oc3ccccc3C(=O)N3CCOCC3)C2)cc1C	i	?	2%	45µM*
CC(C)C[C@@H]1N[C@H](C(=O)NCc2ccc(F)cc2)Cc2c[nH]c3cccc1c23	i	40µM*	-16%[70.6 µM]	28µM*
Cc1ccc(CN2CCCCCCNC(=O)CC2c2ccccc2)o1 (centres undefined)	i	?	-1%	?
OCc1ccc(CN2C[C@H](O)C[C@H]2c2nc(-c3ccc(OC(F)(F)F)cc3)no2)o1	45µM*	?	-12%[70.6 µM]	?
O=C(C1CCCN1C(=O)c1ccccc1F)N1CCC(N2CCOCC2=O)CC1 (centres undefined)	nt	2%	nt	-7%
O=C(COc1ccccc1)N1CCC(Oc2cnc3c(ccn3-c3cncnc3)c2)CC1	i	-67%[138 µM]	-30%[70.6 µM]	89µM*
COc1ccccc1-c1cccc(C(=O)N2CCN(C(=O)c3ccc(C)cc3)CC2)c1	nt	?	nt	40µM*
COc1ccc(Nc2ccnc(N3CCC(C(=O)N4CCC(c5ccccc5)CC4)CC3)n2)cc1	nt	20µM*	nt	13µM*
Cc1ccc(-c2noc([C@@H]3C[C@@H](O)CN3Cc3ccc(S(C)(=O)=O)cc3)n2)cc1F	71µM*	?	2%[70.6 µM]	?
CC(C)c1nc(C(=O)N(C)C2CCCN(CCCc3ccccc3)C2)cs1 (centres undefined)	i	-30%	-2%	?
O=C1NC(=NC2CCCCC2)C2(CCN(Cc3ccccc3)C2)N1c1cc(F)cc(F)c1 (centres undefined)	nt	32µM*	nt	?
CC(=O)N1CCC[C@@H]1C(=O)N1CCCC(c2nc3ccncc3[nH]2)C1 (some centres undefined)	nt	4%	nt	0%
O=C1NCCCCCN(C(=O)c2cccs2)[C@@H]2C[C@@H](C(=O)N3CCc4ccccc4C3)C[C@H]12	i	-18%	-3%	?
CCOC(=O)C1CCCN(C(=O)c2cn3cc(-c4ccc(F)cc4)sc3n2)C1 (centres undefined)	nt	-19%	nt	-6%
COc1ccc(-n2ccnc2CN2CCN(CC=C(C)C)C(CCO)C2)cc1 (centres undefined)	i	?	0%	-6%
O=C(c1ccccc1)N1CCC(C(=O)N2CCCC(c3nc4ccncc4[nH]3)C2)CC1 (centres undefined)	nt	-11%	nt	i
O=C(NCCN1CCCC1)c1cnc2c(c1)N(C(=O)Cc1cccc(C(F)(F)F)c1)CCC2	i	?	6%	-6%
CC1CCC2(CC1)OCC(C(=O)NCc1ccccc1)N2C(=O)c1ccc(Cl)c(Cl)c1 (centres undefined)	i	20µM*	0%	?
Cc1n[nH]c(C)c1CNC(=O)C1CCN(C(=O)c2ncn3c2COC(c2ccc(F)cc2)C3)CC1 (centres undefined)	25µM*	-1%	3%	-5%
Cn1ncc2c(C(=O)NCC#N)cc(-c3ccc(F)cc3)nc21	nt	35µM*	nt	?
CC1=C[C@@H](CN2CCC(CO)CC2)[C@H](C(C)C)C[C@H]1Cc1nnc(-c2ccncc2)o1	i	-26%[138 µM]	4%[70.6 µM]	-21%[172 µM]
SMILES	Luciferase inh	NIH3T3 tox	NPR1 antag	HEK293 tox
Cc1ccc(NC(=O)Cn2c(-c3cccc(Cl)c3)nc(C)c(CCO)c2=O)cc1	i	40µM*	-3%	25µM*
CCc1nc2c(c(-c3ccc(O)cc3)n1)CN(Cc1ccccc1OC)CC2	i	?	-18%	45µM*
Cc1ccc(NC(=O)c2ccc3c(c2)N(C)C2CCCN2C3=O)cc1 (centres undefined)	22µM*	i	-23%	5%
N#Cc1ccc(CN2C[C@@H]3C[C@H]2C(=O)N(Cc2ccccc2)c2ccccc2O3)cc1	i	?	?	50µM*
COc1ccc(NC(=O)N2CCOC(c3ccc(Cl)cc3)C2)c(C)c1 (centres undefined)	i	-28%	-16%	?
COCCN1CCCCCC(O)c2cc(C(=O)NCCCN3CCCC3=O)ccc21 (centres undefined)	i	-5%	1%	-4%
CC(=O)N1CCC(c2nnc3n2C(C(=O)NC2CCCCCC2)CC3)CC1 (centres undefined)	nt	-9%	nt	-3%
COc1ccc(C(=O)N2CCC(C(=O)N3CCC(c4nc5ccncc5[nH]4)C3)CC2)cc1 (centres undefined)	nt	-6%	nt	4%
CC(C)(C#N)c1ccc(-c2cc(CO)ccn2)cc1	32µM*	?	-18%	?
Cc1nn(-c2ccccc2)c2c1C(C(C)C)N(C1CN(C(=O)Nc3ccc(Cl)cc3)C1)C2=O (centres undefined)	nt	-26%	nt	-11%
O=C(NCC1CCN(c2cc(-c3ccc(Cl)cc3)[nH]n2)CC1)c1cc(C2CC2)[nH]n1	?	35µM*	?	?
O=C(NCCC1CCN(C(=O)Nc2cc(F)ccc2F)CC1)c1ccccn1	nt	-34%	nt	-17%
CCn1c(COc2ccc(C)nc2)nnc1C1CC(N)C1 (centres undefined)	i	-13%	0%	-10%
COc1ccc(NC(=O)c2c(OC)cc(=O)n3c2CCCC3)cc1	i	?	-6%	-8%
Cc1nn(C)c2nc(-c3ccccn3)nc(NCC(c3ccco3)N(C)C)c12 (centres undefined)	i	?	-1%	28µM*
Fc1ccc(OC2CN(CC3CCCCC3)C2)cc1F	i	?	14%[70.6 µM]	?
Cc1nn2c(c1-c1ccccc1OCc1ccccc1)N(Cc1ccccc1O)CCC2	i	?	?	?
COc1ccc([C@H]2CN(c3nnnn3-c3ccccc3)C[C@@H]2N)cc1	i	-6%	-21%	-15%
CCc1cccc(Nc2nc(-c3ccc(OC)c(OC)c3)no2)c1	?	?	-14%	?
CC(C)(C)c1ccc(-c2cc(C[C@H]3CNCC[C@H]3CC(=O)NCc3cccs3)no2)cc1	i	?	-8%	18µM*
COc1ccccc1-c1ccnc(N[C@H]2CO[C@H]3[C@@H]2OC[C@@H]3NS(=O)(=O)c2cccc3cccnc23)n1	i	-23%	6%	-19%
COc1ccc(OC)c(S(=O)(=O)N2CCC(n3c(C)cnc3C3CCOCC3)CC2)c1	nt	-10%	nt	i
